Bioassay records as filed in PubChem.
Compounds with a hit are over-represented: about 2.2% of the library has one in this group of screens.
MEKK2mut PB1 HTS: signal of MEK5 binding to mutant human MEKK2 PB1 domain. bead flow cytometry, Alexa488-MEK5 binding to MEKK2 mutant. 290,000 tested, 0.35% active. percent response, % at 10 µM. AID 1530; in the data active means percent response above about 24%, passing the limit was not always enough
VLA-4 inh: inhibition in a human VLA-4 binding assay. VLA-4 expressing cells, ligand binding flow cytometry. inhibition, % (about 7 µM as worked out from the volumes in the protocol). 330,000 tested, 0.2% active. AID 2557; in the data active means inhibition above about 50%
MEKK3 PB1 HTS: modulators (inhibitors or enhancers) of MEK5 binding to human MEKK3 PB1 domain; Q99759; bead-based flow cytometry, Alexa488-MEK5 binding to MEKK3; actives lie on both sides; 0 = blocked by unlabeled MEK5, 100 = vehicle; binding response (% of control), % at 10 µM; 290,000 tested, 1.4% active; AID 1529;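 active means binding response more than 3 SD above or below the average of its plate-row segment, actives on both sides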;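 further: Alexa488 bead fluorescence after subtracting the streptavidin-only scavenger bead signal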
Target sequence (Q99759 whole entry, looked up, the tested form may be a part): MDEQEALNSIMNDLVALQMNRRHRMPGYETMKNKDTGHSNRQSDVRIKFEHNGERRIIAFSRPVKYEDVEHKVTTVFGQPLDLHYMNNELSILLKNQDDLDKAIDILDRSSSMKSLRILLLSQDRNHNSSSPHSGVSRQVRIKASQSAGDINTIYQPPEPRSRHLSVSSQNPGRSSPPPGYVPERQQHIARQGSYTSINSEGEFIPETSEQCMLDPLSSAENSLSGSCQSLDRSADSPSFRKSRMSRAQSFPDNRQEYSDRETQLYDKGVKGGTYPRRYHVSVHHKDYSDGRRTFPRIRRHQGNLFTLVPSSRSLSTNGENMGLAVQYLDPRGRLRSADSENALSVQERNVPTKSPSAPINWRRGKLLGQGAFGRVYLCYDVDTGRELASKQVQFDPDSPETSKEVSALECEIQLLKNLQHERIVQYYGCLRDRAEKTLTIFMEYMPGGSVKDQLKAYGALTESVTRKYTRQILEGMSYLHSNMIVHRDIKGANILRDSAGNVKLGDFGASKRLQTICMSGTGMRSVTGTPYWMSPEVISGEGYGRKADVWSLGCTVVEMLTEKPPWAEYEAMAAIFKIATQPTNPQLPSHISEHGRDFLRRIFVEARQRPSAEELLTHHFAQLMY
MEKK2 WT-MEK5: raises or lowers MEK5 binding to wildtype human MEKK2 PB1 domain; binding response (% of control), % at 10 µM; Q9Y2U5; bead flow cytometry, Alexa488-MEK5 binding to MEKK2 WT; actives lie on both sides; AID 1531; 290,000 tested, 1.1% active; in the data active means binding response below about 67% or above about 130%
MEKK2wt confirm: raises or lowers MEK5 binding to wildtype human MEKK2, retest; shares compounds with MEKK3 PB1 HTS; bead flow cytometry, Alexa488-MEK5 binding to MEKK2 WT; actives lie on both sides; binding response (% of control), % at 10 µM; 5,900 tested, 2.4% active; AID 1892; in the data active means binding response below about 16% or above about 210%; inactive means in between
MEKK2mut confirm: signal of MEK5 binding to mutant human MEKK2, retest | 5,900 tested, 2% active | percent response, % at 10 µM | bead flow cytometry, Alexa488-MEK5 binding to MEKK2 mutant | AID 1893 | shares compounds with MEKK3 PB1 HTS; in the data active means percent response mostly above about 71%, no sharp cut-off; inactive means mostly below about 38%;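 further: higher means compound restores mutant binding toward wildtype level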
MEKK3-MEK5 inh: confirmation of inhibitors of MEK5 binding to human MEKK3. shares compounds with MEKK3 PB1 HTS. bead flow cytometry, Alexa488-MEK5 binding to MEKK3; stronger effect = lower value. binding response (% of control), % at 10 µM. 5,900 tested, 1.8% active. AID 1894;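 active means binding response below 72% of control, or above a set upper limit, though filed actives all read lower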;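 further: 100% = DMSO only wells and 0% = binding blocked by excess unlabeled MEK5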
Active calls of the source: *; i = inactive; . = not tested or not shown; [ ] = dose if it differs, or a comment.

SMILES | MEKK2mut PB1 HTS | VLA-4 inh | MEKK3 PB1 HTS | MEKK2 WT-MEK5 | MEKK2wt confirm | MEKK2mut confirm | MEKK3-MEK5 inh
COc1ccc(/C=N/NC(=O)c2cc3cc(OC)c(OC)cc3[nH]2)cc1 | 1 | 3 | 101 | 103 | . | . | .
CCOC(=O)CSc1ncc(-c2ccc([N+](=O)[O-])cc2)[nH]1 | 1 | 16 | 134* | 105 | 98 | 2 | 103
COC(=O)c1nnn(-c2ccsc2C(=O)OC)c1C(=O)OC | 5 | -5 | 145* | 123 | 101 | -5 | 100
Cc1ccc(NC(=S)NC2CCN(Cc3ccccc3)CC2)cc1 | -1 | 5 | 98 | 97 | . | . | .
O=C(O)C(Cc1ccccc1)N1C(=O)c2cccc3cccc(c23)C1=O (centres undefined) | -7 | 10 | 94 | 93 | . | . | .
COc1cc(C(C#N)N2CCC(c3ccccc3)=N2)ccc1O (centres undefined) | 5 | 0 | 102 | 100 | . | . | .
Cc1csc(SCc2ccccc2C(=O)O)n1 | -14 | 0 | 3.0*[inhibitor] | 3.0*[inhibitor] | 100 | 2 | 102
COc1ccc(NC(=S)NC2CC3CCCC(C2)N3C2CC2)cc1 (centres undefined) | 7 | -7 | 135* | 127 | 105 | -2 | 102
C#CCOCCOCCOCCNc1nc(N2CCOCC2)nc(N2CCN(C(=O)[C@H](C)n3cc(CCCN=C(N)N)nn3)CC2)n1 | 5 | -4 | 1.0*[inhibitor] | 2.0*[inhibitor] | 107 | 2 | 98
Cc1cccc(NC(=O)CCS(=O)(=O)c2ccc(Cl)cc2)c1 | 5 | 6 | 102 | 100 | . | . | .
COc1ccc(-c2cc(C#N)nc(N3CCN(C)CC3)n2)cc1 | -3 | 8 | 94 | 101 | . | . | .
COc1ccccc1NC(=O)CSc1nnc(-c2ccoc2C)n1C | -2 | 6 | 105 | 98 | . | . | .
Cc1cc2cc(CNC(=O)c3cccc([N+](=O)[O-])c3)ccc2n1C | 5 | 4 | 72*[inhibitor] | 87 | 109 | 9 | 101
CCN(CC(=O)Nc1ccc(NC(C)=O)cc1)C(=O)/C=C/c1ccccc1 | . | 2 | . | . | . | . | .
O=C(/C(=N/N=C/c1ccc(O)c(O)c1O)c1ccccc1)c1ccccc1 | 0 | -5 | 136* | 104 | 96 | -9 | 101
CN(C(=O)CO/N=C/c1ccc(OC(F)F)cc1)C1CCS(=O)(=O)C1 (centres undefined) | -3 | 6 | 104 | 100 | . | . | .
CCOc1ccc2nc(C)cc(C(=O)O)c2c1 | -23 | 11 | 0.0*[inhibitor] | -7.0*[inhibitor] | 120 | 12 | 100
CCN(C(=S)Nc1ccc(C(C)=O)cc1)C1CCCCC1 | -2 | 7 | 91 | 93 | . | . | .
Cc1cccc(NC(=O)c2ccc(S(=O)(=O)N3CCOCC3)cc2)c1C | 1 | 3 | 103 | 99 | . | . | .
Cc1cc(C(=O)OC(C(=O)Nc2ccc(C)c(Cl)c2)c2ccccc2)c(C)o1 (centres undefined) | 13 | -5 | 105 | 147* | 127 | 10 | 103
NCC12CC3CC(C1)CC(c1ccc(Br)cc1)(C3)C2 | 21 | 31 | 110 | 153* | 133 | 22 | 101
COc1ccc(CCNC(=O)c2cccc(S(=O)(=O)NC(C)c3ccccc3)c2)cc1 (centres undefined) | . | -10 | . | . | . | . | .
NC(=O)c1cc(S(=O)(=O)N2CCCC2)ccc1OCCOc1ccccc1 | . | 0 | . | . | . | . | .
O=C(NNC(=O)c1nn(-c2ccc(F)cc2)ccc1=O)c1ccccc1Cl | 1 | 16 | 107 | 106 | . | . | .
CN1C(=CC=C2C=C(I)C(=O)C(I)=C2)C(C)(C)c2ccccc21 | -38 | . | 40*[inhibitor] | -1.0*[inhibitor] | 22 | -25 | 68*
COc1ccc(/C=C/C(=O)N2CCN(S(=O)(=O)/C=C/c3ccccc3)CC2)cc1OC | 0 | 13 | 145* | 108 | 102 | 6 | 104
C/C(=N\NC(=O)Cc1c(C)[nH][nH]c1=O)c1ccc(Cl)c(Cl)c1 | -2 | 4 | 100 | 99 | . | . | .
